Measurements: ChEMBL document CHEMBL1157539, “Thousands of chemical starting points for antimalarial lead identification” (Nature, 2010)

These compounds were tested on HepG2 (assay: GSK_TCMDC: Percent inhibition of human HepG2 cell line. Test compounds present at 10uM.).
Assay type: functional

SMILES	Inhibition [%]
O=C(c1cc2cccc([N+](=O)[O-])c2[nH]1)N1CCC(CCN2CCC(c3c[nH]c4ccccc34)CC2)CC1	45
N#Cc1ccc(CN2CCCN(Cc3cccc(NC(=O)c4ccc(-c5ccccc5)cc4)c3)CC2)cc1.O=C(O)C(F)(F)F	33
CN(C)CCNC(=O)N1CCCN(c2ncnc3cc(-c4ccc(Cl)cc4)sc23)CC1.O=C(O)C(F)(F)F	41
CCCc1ccc(C2CCN(CCCCNC(=O)c3ccc(NC(=O)c4ccc(Cl)cc4)cc3)CC2)cc1	39
O=C(NCc1ccc(Cl)cc1)c1ccc(C(=O)NCC2CCCN2CC2CCCCC2)cc1.O=C(O)C(F)(F)F (centres undefined)	21
Cl.O=c1cc(NCCCNCc2cc3ccccc3s2)[nH]c2ccccc12	3
COc1ccc2ncc(C#N)c(CCN3CCC(NCc4ccc5c(c4)OCCO5)CC3)c2c1.Cl	12
CC(C)Sc1ccc(Cl)cc1CON1C(=N)N=C(N)NC1(C)C.Cl	66
COc1ccc(-c2ccc(CNC(=O)c3ccc(Cl)cc3)c(F)c2)cc1CN1CCCN(C)CC1.O=C(O)C(F)(F)F	25
CCC(C)CNC(=O)CN1CN(c2ccccc2)C2(CCN(C(=O)c3ccc(Br)cc3)CC2)C1=O (centres undefined)	10
CN(C)C(CNc1ncnc2cc(Cl)ccc12)Cc1ccccc1 (centres undefined)	13
COc1ccc(-c2cccc(NC(=O)c3ccc(Cl)cc3)c2)cc1CN1CCCC1.O=C(O)C(F)(F)F	55
CCN1CCN(CCCNc2c3ccc(Cl)cc3nc3ccc(O)cc23)CC1	32
Cc1cc(C)n(-c2nc(Nc3cccc(C(F)(F)F)c3)nc(-n3nc(C)cc3C)n2)n1	0
